# Bioassay records (PubChem)
# HT1080 IDH1KD tx: kills HT-1080 cells with IDH1 knockdown; AID 686971; 2% of 360,000 active; Potency, µM (highest dose often 46.1 µM), without a hit: top-dose activity, negative = toxicity, actives largely listed as cytotoxic; HT-1080 IDH1 knockdown viability, ATP luminescence, 48 h;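 also: 0% = DMSO wells and -100% = cell-free medium wells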
#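 Assay cells: HT-1080 with IDH1 knockdown, 750 per well, RPMI/5% FBS. Exposure: 48 h at 37 °C following 2 h pre-incubation. Read: CellTiter-Glo luminescence; fitted concentration-response, curve class assigned.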
# TDP1 cell CPT: growth inhibition of DT40 Tdp1-/-;hTDP1 cells with camptothecin (screen for TDP1 inhibitors); 12% of 420,000 active; Potency, µM (top dose mostly 46.2 µM), for the others: top-dose activity change, negative = growth inhibition, most hits filed as inhibitors; chicken DT40 Tdp1-/-;hTDP1 cells + 20 nM CPT, ATP luminescence, 48 h; also: % is scaled to controls: 0 for no effect and ±100 for the full control effect; nearly all actives have a fitted effect of over 55% in size
#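 Chicken DT40 Tdp1-/- cells complemented with human TDP1, 400 cells/well, exposed to compounds plus 20 nM camptothecin for at least 48 h at 37 C; viability read as ATP content by CellTiter-Glo luminescence.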
# TGFb inhibitor: blocks TGF-b signaling; AID 588855; HepG2 CAGA-GFP TGF-b/SMAD3 reporter, GFP fluorescence, 18 h; TGF-beta stimulated, 500 pg/mL final; 1.2% of 410,000 active; Potency, µM (doses to about 46.1 µM), for inactives: at the highest dose activity, negative = inhibition, actives largely listed as inhibitors; also: % is scaled to controls: 0 for no effect and ±100 for the full control effect; nearly all actives have a fitted effect of over 65% in size
#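 GFP signal (ex488/em500-530) from TGF-beta-stimulated HEPG2 CAGA-GFP cells, 500 pg/mL final, 18 h at 37 degrees C in DMEM plus 1% FBS, normalized to unstimulated and DMSO-stimulated controls.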
# HepG2 tox: counter-screen for TGF-b inhibitors: cytotoxicity in HepG2 cells; AID 588856; 0.76% of 410,000 active; Potency, µM (series often up to 46.1 µM), for inactives: top-dose activity change, negative = cytotoxicity, most hits filed as cytotoxic; HepG2 CAGA-GFP viability, ATP luminescence, 18 h
#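 HepG2 CAGA-GFP cells (1000/well, DMEM with 1% FBS) received compound, then TGF-beta at 500 pg/mL final, and were incubated 18 hours at 37 degrees C. Viability was read by CellTiter-Glo luminescence. Media-only wells were set as complete cell-killing and DMSO as no toxicity.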
# TDP1 cell noCPT: qHTS for Inhibitors of human tyrosyl-DNA phosphodiesterase 1 (TDP1): qHTS in cells in absence of CPT; DT40 Tdp1-/- hTDP1 cells, no CPT, ATP luminescence, 48 h; Potency, µM (doses to about 46.2 µM), without a hit: at the highest dose activity change, negative = growth inhibition, hits mostly inhibitors; 15% of 420,000 active; AID 686978, 2013; also: % is scaled to controls: 0 for no effect and ±100 for the full control effect; nearly all actives have a fitted effect of over 55% in size
#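 Chicken DT40 Tdp1-/- cells complemented with human TDP1, screened without camptothecin (DMSO vehicle only), 400 cells/well. Compounds pin-transferred, cells incubated at 37 °C for at least 48 hr. Growth read as ATP-dependent luminescence (CellTiter-Glo, 30 min at RT).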
# HT1080-NT tox: kills 2HG-producing HT-1080-NT fibrosarcoma cells; HT-1080-NT fibrosarcoma viability, CellTiter-Glo ATP luminescence, 48 h; Potency, µM (titrated, usually from 46.1 µM), without a hit: at the top dose activity, negative = less viability, usual class: cytotoxic; 1.6% of 360,000 active; AID 686970;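 also: NT is the 2HG producing partner of a matched IDH1 knockdown line; 0% = DMSO-treated cells and -100% = media-only wells without cells; nearly all actives have a fitted effect of over 55% in size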
#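 Fibrosarcoma NT cells, 750 per well in 5% FBS RPMI, were exposed to compound for 48 hours. Viability: CellTiter-Glo luminescence.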
# Numbers without * were called inactive; u = inconclusive; x = no result given; ! = not confirmed by another sample; [ ] = remark or other dose. This is a sample that favours compounds with a hit; in the whole collection about 17% have one here. Calls follow the shape of the dose curve; as a rule, active = well fitted curve in the direction sought with a large enough effect; inconclusive = small, poorly fitted or top-dose-only effect, or another doubt; inactive = no such curve, though single readings can be large; an effect the other way counts as inactive or inconclusive. Potency is read from the fitted curve at half-maximal effect.
SMILES,HT1080 IDH1KD tx,TDP1 cell CPT,TGFb inhibitor,HepG2 tox,TDP1 cell noCPT,HT1080-NT tox
COc1c(Cl)cc(Cl)cc1C(=O)Nc1ccc(CN2CCOCC2)cc1,3%,16µM*,-14%,-17%,u,0%
CN1CCN(S(=O)(=O)c2cccc(C(=O)Oc3ccc(Br)cc3F)c2)CC1,6%,12%,-3%,0%,17%,25%
COc1cccc(CNC(=O)C2CCC(CNS(=O)(=O)c3ccc4c(c3)CCCC(=O)N4)CC2)c1 (stereo not drawn),x,-25%,1%,-30%,-22%,x
COc1ccc(C2C(C(=O)O)c3ccccc3C(=O)N2Cc2ccco2)cc1 (stereo not drawn),14%,-2%,8%,-3%,9%,8%
COc1ccccc1NC(=O)CSc1ncc2c(n1)-c1cc(Cl)ccc1N(Cc1ccccc1)S2(=O)=O,x,u,-1%,-5%,u,x
CC1CCN(C(=S)Nc2cccc(S(=O)(=O)N(C)C)c2)CC1,4%,u,7%,-2%,u,5%
COc1ccc(OC)c(CNS(=O)(=O)c2c(C(=O)N3CCC(C)CC3)c(C)n(C)c2C)c1,x,u,30%,4%,u,x
CC(C)C[C@H](NC(=O)[C@@H](Cc1c[nH]c2ccccc12)NC(=O)[C@H](Cc1ccc(O)cc1)NC(=O)[C@H](CO)NC(=O)[C@H](Cc1c[nH]c2ccccc12)NC(=O)[C@H](Cc1cnc[nH]1)NC(=O)[C@@H]1CCC(=O)N1)C(=O)N[C@@H](CCCN=C(N)N)C(=O)N1CCC[C@@H]1C(=O)NCC(N)=O,x,9%,x,x,-15%,x
C#CCN(C(=O)c1ccc(OC2CCN(Cc3ccccn3)CC2)cc1)C1CCCCC1,-2%,16µM*,-16%,-5%,u,1%
Cc1c(Cl)cccc1NC(=O)C(=O)NCCc1csc(-c2cccc(F)c2)n1,x,-9%,-17%,-1%,-20%,x
c1ccc([C@H]2CNCCN2CCc2cccc3ccccc23)cc1,-27%,u,u,-77%,21µM*,u
O=C(CSC1=Nc2ccccc2C2=NC(Cc3ccccc3)C(=O)N12)Nc1ccccc1C(F)(F)F (stereo not drawn),x,u,0%,-4%,26µM*,x
CCCCOCCCNC(=O)C[C@@H]1C[C@@]2(C(=O)OCC)CCCC=C2N(Cc2ccc3c(c2)OCO3)C1=O,-25%,6.5µM*,x,x,u,-18%
O=C(/C=C/c1ccccc1)Nc1ccc(C(=O)N2CCCCC2)cc1,-10%,u,0%,2%,u,-11%
O=C(CCc1ccc(S(=O)(=O)N2CCOCC2)cc1)Nc1ccc(F)cc1[N+](=O)[O-],-1%,u,-2%,3%,-28%,0%
CCOC(=O)C1=C(COc2ccc(F)cc2Cl)NC(=O)NC1c1cc(C)ccc1C (stereo not drawn),14%,u,0%,1%,21µM*,8%
CC(=C\C(=O)O)/C(=C/c1ccccc1)C(=O)O,10%,2%,3%,0%,-8%,20%
O=C(Nc1ccc2nc(-c3ccco3)[nH]c2c1)c1cccs1,-28%,21µM*,-1%,-28%,u,-19%
CC(C)NC[C@@H](O)COc1cccc2ccccc12,x,30µM*!,21%,-1%,21µM*!,x
CCC(=O)N1CCCc2cc(S(=O)(=O)N3CCCc4ccccc43)ccc21,u,26µM*,-21%,-30%,18µM*,-14%
C[C@H]1CN[C@H](CCO)/C1=C\c1ccccc1,3%,-7%,0%,-11%,-28%,6%
CCOc1ccccc1NC(=O)NCCn1c(=O)oc2ccc(C)cc21,x,-27%,u,2%,u,x
CCOC(=O)C1CCN(C(=O)c2ccc(C)c(NC(=O)c3nsc4ccccc34)c2)CC1,x,u,19%,13%,23µM*,x
COc1ccc2nc3cccc(OC)c3nc2c1,-2%,u,-4%,6%,u,2%
CC(=O)OC1C=C[C@]2(C)C(CC(OC(C)=O)[C@@]3(C)C4=CC(=O)OC(c5ccoc5)[C@]4(C)CCC23)C1(C)C (stereo partly drawn),x,u,x,x,21µM*,x
SMILES,HT1080 IDH1KD tx,TDP1 cell CPT,TGFb inhibitor,HepG2 tox,TDP1 cell noCPT,HT1080-NT tox
CCCC1=Nc2cc(C(=O)NC3CCCC3)ccc2Sc2ccc(C)cc21,x,1.5µM*,0.79µM*,-1%,1µM*,x
COc1nc(Nc2ccc(OC)c(Cl)c2)nc(OC)n1,0%,-14%,2%,-3%,u,0%
CCN1CCN(c2nc(Nc3cccc(C)c3)nc(N)c2[N+](=O)[O-])CC1,-21%,u,-18%,-21%,18µM*,-15%
COC(=O)[C@]12CCCCC=C1N(Cc1ccc3c(c1)OCO3)C(=O)[C@H](CC(=O)NCC13CC4CC(CC(C4)C1)C3)C2,u,u,x,x,18µM*,u
Cc1ccc(C(=O)Nc2nc(=O)n(C(=O)CC(C)C)s2)cc1,-6%,-29%,6%,-11%,-18%,0%
Cc1ccc(-c2cnc(NC(=O)c3cccc(Br)c3)s2)c(C)c1,-4%,u,u,-14%,u,-8%
COc1ccccc1C(NC(C)=O)c1cc(Cl)c2cccnc2c1O (stereo not drawn),-10%,1.6µM*,u,-20%,2.3µM*,-8%
NCCNC[C@@H]1COC2(CCCCCCCCCCC2)O1,u,u,u,-67%,23µM*,15µM*
COc1cc(C(O)c2nc(-c3csc4ccccc34)cs2)ccc1F (stereo not drawn),u,u,u,-14%,18µM*,u
FC(F)(F)c1ccccc1-c1nc(NC2CC2)c2ccccc2n1,x,-5%,x,x,-27%,x
CC(=O)Nc1cccc(C(=O)Nc2ccc(S(=O)(=O)N3CCCCC3)cc2)c1,0%,u,8%,-3%,15µM*,7%
CC1(C(=O)Nc2ccccc2)CCN1C(=O)Cc1ccc(-c2ccccc2)cc1 (stereo not drawn),u,23µM*,1%,-1%,18µM*,u
CC1(C)C=Cc2c(ccc3c2OC[C@H](c2ccc(O)cc2O)C3)O1,-8%,13µM*,u,-97%,u,0%
COc1ccc(Br)cc1/C=C/C(=O)NC(=S)Nc1ccc(CN2CCOCC2)cc1,9%,16µM*,-14%,-16%,16µM*,6%
